# PI4K2A inh – blocks human PI4K2A kinase activity. purified PI4K2A, ADP-Glo luminescence, 1 h; hits give low values. activity change, negative = inhibition, % at 76.9 µM. actives 0.13% (n = 420,000). AID 1346378. Q9BTU6; in the data active = activity change below about -50%; inconclusive = mostly about -30% to -49%;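 note: -100% = wells without enzyme as full effect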
#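 ADP-Glo luminescence measured ADP generated by PI4K2A enzyme (4 ug/mL before mixing) with 1.2 mM PI substrate (pre-mix) and 300 microM ATP (pre-mix). Tris pH7.5 buffer with MgCl2, Triton X-100; 1 h reaction at ambient temperature.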
# PI5P4Ka inh – inhibitors of human PI5P4K alpha. P48426. PI5P4Kalpha enzyme, ADP-Glo luminescence, 60 min; hits give low values. max response, %. actives 1.2% (n = 330,000); active = max response of -50% or lower; inconclusive = between -30% and -50%; inactive = -30% or higher; note: value at the top dose of about 77 µM; % is set by controls: 0 for no effect and ±100 for the full control effect
#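 Controls without substrate or without enzyme flank wells where PI5P4Kalpha converts substrate using 5 microM ATP (final). Incubation lasts 60 minutes at room temperature; ADP formed is read by ADP-Glo luminescence.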
# DRD3 antagonist – D3 dopamine receptor (human) antagonism | D3R cells, DiscoveRx beta-arrestin luminescence, antagonist mode; hits give low values | max response, negative = inhibition, % | actives 2.5% (n = 360,000) | AID 652054; in the data active = max response below about -50%; inconclusive = no clear call, values can overlap the other calls; note: % is set by controls: 0 for no effect and ±100 for the full control effect
# Target sequence (P35462 whole entry, looked up): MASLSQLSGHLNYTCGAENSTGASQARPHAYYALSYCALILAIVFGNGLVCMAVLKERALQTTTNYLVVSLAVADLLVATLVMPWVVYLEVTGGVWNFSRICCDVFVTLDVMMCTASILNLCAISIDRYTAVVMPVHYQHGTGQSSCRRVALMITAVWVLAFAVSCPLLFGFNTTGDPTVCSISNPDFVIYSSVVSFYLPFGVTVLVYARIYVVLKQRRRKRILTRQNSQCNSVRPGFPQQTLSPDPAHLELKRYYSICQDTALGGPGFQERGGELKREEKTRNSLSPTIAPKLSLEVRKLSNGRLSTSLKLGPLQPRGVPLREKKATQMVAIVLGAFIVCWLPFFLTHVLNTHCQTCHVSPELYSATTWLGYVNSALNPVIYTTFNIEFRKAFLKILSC
#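 Cells expressing the human receptor were seeded at 1500 cells/well, incubated overnight at 37 degrees C in 5% CO2, then exposed to library compounds with dopamine controls for 90 minutes at 37 degrees C before luminescent detection.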
# LDHA inh – inhibitors of human lactate dehydrogenase A. AID 1347041. purified LDHA, NADH/diaphorase-resazurin fluorescence; hits give low values. P00338. actives 0.15% (n = 480,000). activity change, % (values are at about 110 or 230 µM); in the data active = activity change below about -30%; inconclusive = mostly about -25% to -30%;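 note: plate controls were DMSO wells for no effect and wells without enzyme for full effect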
#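 Enzyme activity of human lactate dehydrogenase 5 (2 nM; 0.06 mM NADH, 0.2 mM pyruvate, 5 min, RT) is measured via a resazurin/diaphorase fluorescence readout of residual NADH.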
# DRD3 agonist – agonists of human D3 dopamine receptor. P35462. AID 652048. D3R DiscoveRx beta-arrestin cells, luminescence, 90 min. max activation, %. actives 0.58% (n = 410,000); in the data active = max activation above about 30%; note: 0% is about no effect
#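 Cells at 1500/well, incubated overnight, then treated with pinned compounds (dopamine as control) for 90 min at 37 degrees C. DiscoveRx reagent added for 30 - 60 minutes at room temperature; luminescence read.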
# Numbers without * were called inactive; ? = inconclusive; / = not tested or not shown; ! = not active in a repeat. Hits are enriched below; roughly 3.3% of the tested compounds scored in any of these assays.
SMILES,PI4K2A inh,PI5P4Ka inh,DRD3 antagonist,LDHA inh,DRD3 agonist
O=C1NN(c2cccc(Br)c2)C(=O)/C1=C\c1ccc(O)cc1,-12,-51*,-13,8,-3
Cc1ccc(NC(=S)Nc2cccc(-c3n[nH]c(=S)o3)c2)cc1,3,-68*,-22,-11,2
C#CCOCCOCCOCCNc1nc(N2CCN(C(=O)CCCCCCCCCCNC(=O)[C@H](CCCCN)n3cc(CCCC(=O)O)nn3)CC2)nc(N2CCN(C(=O)CCCCCCCCCCNC(=O)[C@H](CCCCN)n3cc(CCCC(=O)O)nn3)CC2)n1,-6,-56*,0,-3,-6
Cc1[nH]c2ccccc2c1C(=O)NCc1ccc(CN(C)C)cc1,/,/,/,-10,/
O=C(NCc1cccnc1)c1ccc2sc([C@H]3C[C@H](O)[C@@H](CO)O3)nc2c1,5,-8,-69*,-7,-4
Cn1c(-c2c(N)n(CCc3ccccc3)c3nc4ccccc4nc23)nc2ccccc21,-4,/,24,8,46*
Nc1cc(-n2cccc2)ccc1F,/,/,/,11,/
O=C(C#Cc1ccccc1)c1cccc([N+](=O)[O-])c1,21,5,-56*,1,-8
CCN(CC)S(=O)(=O)c1ccc(C(=O)Nc2nnc(-c3ccco3)o2)cc1,3,-5,7,2,-3
CCCCc1cc(=O)oc2c(CN3CCN(C)CC3)c(O)ccc12,-8,-8,-17,-4,-7
COc1cc(OC)c(CN2CCN(c3ccc(F)cc3)CC2)cc1Br,-9,/,-74*,-10,-12
S=C(c1ccc(Cl)cc1)N1CCN(Cc2ccccc2)CC1,0,0,-69*,-4,-24
Clc1ccccc1N1CCN(Cc2ccco2)CC1,-1,-1,-56*,2,-5
CCn1c(SCC(=O)c2ccc(Cl)cc2)nnc1-c1ccoc1C,-10,-13,-61*,-6,-9
CCOC(=O)c1cc(C)[nH]c(=O)c1C#N,-3,2,19,-1,1
COCCCNC(=O)c1cc(C2CC2)nc2ccccc12,/,/,/,6,/
O=C(Nc1ccc(Br)cc1C(=O)O)c1ccc2c(c1)C(=O)N(Cc1ccccc1)C2=O,-1,-74*,-10,-13,-1
Cc1cc(=O)[nH]c(Nc2cccc(Cl)c2C)n1,-7,-2,3,-3,17
CC(C)=CCc1c(O)cc(O)c2c1OC(c1ccc(O)cc1)CC2=O (stereo not given),-3,-63*,0,-3,1
O=C(NCC1COc2ccccc2O1)c1ccccc1 (stereo not given),5,/,12,-3,1
COC(=O)Cc1ccc2sc(-c3ccccc3)nc2c1,-62*,-9,?,-6,3
CCCCCNc1nc(N2CCCC2)c2c(c1C#N)CCN(C)C2,-8,-1,-66*,17,1
Cc1cc(C(=O)CCl)c(C)n1CCc1ccc(Cl)cc1,26,2,-69*,-3,-17
Cc1ccn2c(Nc3ccccc3)c(-c3ccccn3)nc2c1,-3,3,-74*,9,-26
O=C(OCCOc1ccccc1Cl)c1cc(=O)c2cc(Cl)ccc2o1,/,/,/,2,/
SMILES,PI4K2A inh,PI5P4Ka inh,DRD3 antagonist,LDHA inh,DRD3 agonist
O=[N+]([O-])c1ccc(NN=Cc2ccccc2O)nc1,0,3,-4,-2,-6
COc1ccccc1NC(=O)c1cc2ccccc2o/c1=N\O,-4,-2,-21,-1,-4
O=C(O)C1C(c2ccccc2)C(C(=O)O)C1c1ccccc1 (stereo not given),/,/,/,-2,/
CN(CC(=O)Nc1ccccc1Cl)C(=O)COC(=O)c1nc(Cl)c(Cl)c(Cl)c1Cl,-10,-4,-67*,-3,-6
O=C(/C=C/c1ccc(Br)o1)OCc1nc2ccsc2c(=O)[nH]1,?,-67*,0,-5,-2
Cc1ccc(N2C(=O)N3[C@H](c4cccc(C)c4)[C@@H]4C(=O)N(Cc5ccccc5)C(=O)[C@@H]4[C@]3(C)C2=O)cc1,-1,5,?,-10,0
Cc1cc(C(=O)Nc2ccc(Nc3ccccc3)cc2)ccc1[N+](=O)[O-],1,-27,10,1,0
Cc1ccc(CN(C)C(=O)Cn2c(=O)n(C)c3ccccc32)cc1,/,/,/,-1,/
CCCc1nc2ccccc2n1CCOC,5,9,-8,-4,-2
C=CCN1CCN(C(=O)c2cc3c(s2)CCC(CC)C3)CC1 (stereo not given),6,3,-91*,-1,-32
Cc1cc(OCCN2CCC(Cc3ccccc3)CC2)ccc1[N+](=O)[O-],-2,4,-64*,-9,-24
Cc1ccc(CN2CCC(C(=O)c3ccc(F)cc3)CC2)cc1,4,2,-122*,-4,-13
Cc1ccc(SCc2cc(=O)[nH]c(Nc3nc(C)c4cccc(C)c4n3)n2)cc1,1,/,-84*,-16,-7
CCCCc1cc(=O)oc2cc(OC(C)C(=O)NCC3CCC(C(=O)O)CC3)c(Cl)cc12 (stereo not given),-4,-6,-58*,5,-6
Cn1c(=O)cc(SCC(=O)NCCc2ccc(Cl)cc2)c2cc(Cl)ccc21,0,/,/,-16,-6
COc1ccc(Br)cc1[C@H]1[C@@H]2C=CCC[C@@]2(C)C(=O)N1Cc1ccccc1,6,5,-55*,-1,-36
CC(C)CC(C)(C#N)NC(=O)CCCc1c[nH]c2ccccc12 (stereo not given),/,/,/,-6,/
Cc1nc2ccccc2c(=O)n1CCCN1CCOCC1,5,0,5,0,4
CCC(C)NCC#Cc1ccccc1 (stereo not given),/,/,/,1,/
CCCCN(C)S(=O)(=O)c1ccc(C(=O)Nc2nnc(CSC)o2)cc1,1,-5,-98*,1,-2
CC(C)(C)OC(=O)NCCCC[C@@H](C(=O)NCCCCCCCCCCC(=O)N1CCN(C(=O)OC(C)(C)C)CC1)n1cc(CCO)nn1,-2,3,29,-5,38*
O=C(Cc1ccccc1)NC1CCN(c2ccccc2S(=O)(=O)C(F)(F)F)CC1,/,/,/,7,/
Cc1ccccc1C(=O)N1CCN(c2ccccn2)CC1,1,-4,15,-6,0
NC(=O)c1c(NC(=O)c2ccc([N+](=O)[O-])o2)sc2c1CCCC2,-5,-10,-50*,-8,-5
O=C(NCC1OCCc2ccccc21)c1cccc(Br)c1 (stereo not given),/,/,/,-42*,/
SMILES,PI4K2A inh,PI5P4Ka inh,DRD3 antagonist,LDHA inh,DRD3 agonist
COc1ccc(-c2cc(C(=O)Nc3ccc(OC)c(OC)c3)[nH]n2)c(C)c1,1,-1,-60*,-2,-15
Clc1ccc(N/N=C/c2cccc(Cl)c2Cl)cc1Cl,/,/,/,7,/
Oc1ccc(Cl)cc1CNCc1ccc(F)c(F)c1,-5,0,-14,-7,-89
S=c1[nH]nc(-c2ccco2)n1-c1ccccc1Cl,2,-28,-29,-5,-13
O=C(c1cccs1)N1CCc2c([nH]c3ccccc23)C1c1ccccn1 (stereo not given),1,6,?,0,-12
CCN(CC)CCOC(=O)c1cccc(Br)c1,-2,-8,-58*,-3,-15
CCc1ccc(/C(C)=N/NC(=O)CNC(=O)/C=C/c2ccco2)cc1,-26,-84*,-5,1,-7
